{"source": "PubChem BioAssay AID434958", "about": "(Southern Research Specialized Biocontainment Screening …, 2010)", "note": "About 400 (33%) of roughly 1,200 compounds were called active. No rule for the calls is given here. Not all results are given here. Measured potencies and affinities stand elsewhere."}
{"test": "mammalian cell cytotoxicity, dose response, cytotoxicity control (AID 434958);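 also: cells exposed to compound for 72 hours before readout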", "conditions": "cytotoxicity counter-screen; series mostly up to 40 µM"}
{"molecule": "COc1ccnc(CS(=O)c2nc3cc(OC(F)F)ccc3[nH]2)c1OC", "note": "(stereo not given)", "outcome": "inactive"}
{"molecule": "CC(C(=O)Nc1cc([N+](=O)[O-])ccc1Cl)N1CCN(c2ccccc2O)CC1", "note": "(stereo not given)", "outcome": "inactive"}
{"molecule": "O=C(CSc1ccc([N+](=O)[O-])cn1)Nc1ccc(N2CCOCC2)cc1", "outcome": "inactive"}
{"molecule": "O=C(Nc1ccc(N2CCCCC2)cc1)c1cc([N+](=O)[O-])cc([N+](=O)[O-])c1", "outcome": "inactive"}
{"molecule": "O=C(Nc1ccccc1N1CCCC1)c1ccc2c(c1)OCO2", "outcome": "inactive"}
{"molecule": "CCOC(=O)COc1ccc2nsnc2c1", "outcome": "inactive"}
{"molecule": "CN(C)c1ccc(N=Nc2cccc3ccoc23)cc1", "outcome": "inactive"}
{"molecule": "N#C/C(C(=O)NCc1ccco1)=C1/SC=C(c2ccccc2)N1c1ccccc1", "outcome": "inactive"}
{"molecule": "CCOc1ccc(-c2nc(-c3ccccc3C)no2)cc1", "outcome": "inactive"}
{"molecule": "COc1cc(NC(=S)NC(=O)c2ccco2)ccc1NC(=O)C(C)C", "outcome": "inactive"}
{"molecule": "Cc1n[nH]c(C)c1CCCOc1ccccc1", "outcome": "inactive"}
{"molecule": "COc1cc(NC(=O)c2ccccc2)c(OC)cc1NC(=O)CN1CCOCC1", "outcome": "inactive"}
{"molecule": "COc1ccc(C(=O)CN(C(=O)c2ccc(Cl)cc2)N2C(=O)c3ccccc3C2=O)cc1", "outcome": "inactive"}
{"molecule": "COc1cc(NC(=O)c2ccccc2Cl)ccc1NC(=O)c1ccco1", "outcome": "inactive"}
{"molecule": "O=C(CN1CCN(S(=O)(=O)c2ccc(F)cc2)CC1)Nc1ccc2c(c1)OCCO2", "outcome": "inactive"}
{"molecule": "O=c1[nH]c(CSc2nnc3ccccn23)nc2ccccc12", "outcome": "inactive"}
{"molecule": "Cc1ccc(C(=O)NN2C(=O)/C(=C/c3cccn3C)SC2=S)cc1", "outcome": "inactive"}
{"molecule": "O=C(CCN1C(=O)/C(=C/c2ccccc2F)SC1=S)Nc1ccccn1", "outcome": "inactive"}
{"molecule": "CN(c1ccc(OCC(=O)Nc2ccc3[nH]c(=O)[nH]c3c2)cc1)S(=O)(=O)c1ccc(Cl)cc1", "outcome": "inactive"}
{"molecule": "CCN1C(=O)C(O)(CC(=O)c2ccc(-n3cccc3)cc2)c2ccccc21", "note": "(stereo not given)", "outcome": "inactive"}
{"molecule": "NC(=O)Nc1ccc(C(=O)OCC(=O)Nc2ccc(Cl)cn2)cc1", "outcome": "inactive"}
{"molecule": "O=C(Cn1ncc2c3ccccc3n(Cc3ccccc3F)c2c1=O)NCCCN1CCCC1=O", "outcome": "inactive"}
{"molecule": "CSc1nc(-c2ccc(Cl)cc2)nn1S(=O)(=O)c1ccccc1", "outcome": "inactive"}
{"molecule": "Cc1cccc(N2CCN(CC3CCCCC3)CC2)c1C", "outcome": "inactive"}
{"molecule": "CCOC(=O)Cc1nc2ccccc2[nH]1", "outcome": "inactive"}
{"molecule": "COc1ccc(CNC(=O)c2sc3nc4c(c(C(F)(F)F)c3c2N)CCC4)cc1", "outcome": "inactive"}
{"molecule": "CCOC(=O)c1[nH]c2ccccc2c1NC(=O)Nc1ccc(OC)cc1", "outcome": "inactive"}
{"molecule": "O=C(O)CSc1ncnc2c1sc1nc(-c3ccccc3)c3c(c12)CCC3", "outcome": "inactive"}
{"molecule": "CC(C)(C)c1ccc(C(=O)Oc2ccc3c(c2)OCC3=O)cc1", "outcome": "inactive"}
{"molecule": "CS/C(N)=N/N=C/c1cc(Br)cc(Br)c1O", "outcome": "inactive"}
